The source made the active and inactive calls.

Albumin (Bos taurus), sequence (P02769 whole entry, looked up): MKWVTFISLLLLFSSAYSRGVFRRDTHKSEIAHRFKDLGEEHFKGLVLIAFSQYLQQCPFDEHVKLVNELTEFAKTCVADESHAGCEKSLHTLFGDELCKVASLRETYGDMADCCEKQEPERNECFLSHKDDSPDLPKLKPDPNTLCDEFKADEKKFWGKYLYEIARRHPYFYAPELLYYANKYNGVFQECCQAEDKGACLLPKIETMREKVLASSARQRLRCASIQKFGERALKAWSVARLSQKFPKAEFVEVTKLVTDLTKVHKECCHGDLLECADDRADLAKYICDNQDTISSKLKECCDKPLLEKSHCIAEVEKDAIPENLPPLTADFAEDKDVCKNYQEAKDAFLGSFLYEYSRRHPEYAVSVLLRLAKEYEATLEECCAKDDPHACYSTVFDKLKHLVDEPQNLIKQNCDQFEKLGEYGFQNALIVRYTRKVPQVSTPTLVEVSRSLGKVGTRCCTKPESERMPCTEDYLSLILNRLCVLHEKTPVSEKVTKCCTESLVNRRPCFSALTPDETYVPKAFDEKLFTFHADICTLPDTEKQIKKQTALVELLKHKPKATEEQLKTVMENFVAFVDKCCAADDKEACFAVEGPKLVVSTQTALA

One assay addresses Albumin (Bos taurus) (UniProt P02769). As to the kind of experiment: compounds binding labelled BSA control protein – biochemical, small-molecule microarray, Alexa647 label, 635/667 nm fluorescence, artefact control for SMM control protein annotation, profiling panel (AID 1118).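 Note: score merges 667 nm emission intensity and signal-to-noise per printed compound spot.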 Particulars: BSA-A647 binding, fluorescence 635 nm, higher = more signal.
The molecule `C=CCNC(=O)[C@H]1[C@@H]2C(=O)O[C@@H](c3ccccc3)[C@@H](c3ccccc3)N2[C@@H](c2ccc(OCCO)cc2)[C@]12C(=O)N(C(=O)OCCOC)c1ccccc12` gave a composite z-score of 0.262.

`O=C1OCCC/C=C\[C@H]2OC34C=CCN(Cn5nnc6ccccc65)C(=O)[C@H]3N(CCCCCCO)C(=O)[C@@H]4C12` (some centres not stated) came in with a composite z-score of -0.265.

Molecule `COCCCNC(=O)C1N=C(c2ccc(OCCCO)cc2)N(c2ccccc2)O1` (configuration not stated) showed a composite z-score of 0.107.

On to `COc1ccc(CCNC(=O)[C@@H]2c3ccccc3C(=O)N(C3Cc4ccccc4C3)[C@H]2c2ccc(CO)cc2)cc1`, for which the composite z-score came out at 0.397.

`COC(=O)[C@@]1(Cc2ccc(OC)cc2)[C@H]2c3cc(C(=O)N4CCCC4)n(Cc4ccc(OC)c(OC)c4)c3C[C@H]2CN1C(=O)c1ccccc1` had a composite z-score of 1.08.

With `COc1ccc([Si](C)(C)[C@H]2[C@H](CCO)O[C@@]3(C(=O)N(C)c4c(Br)cc(C)cc43)[C@@H]2C)cc1`, the composite z-score was -0.094.

Regarding `CCOC(=O)[C@H]1C/C=C/C[C@H](C(=O)OCC)C(=O)O[C@H]2[C@@H](OC)O[C@H](CO)[C@@H](OC(=O)Nc3cccc(F)c3)[C@@H]2OC1=O`, the composite z-score was determined as 0.407.

Test system in the next assay: not listed separately
Put plainly: probe aXIP binding to arrayed compounds – biochemical, NeuroSMM set, 635/667 nm fluorescence, primary screen (AID 1119).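 Note: probe is the protein aXip251-270 applied at 1 µg/mL to compound-printed slides; binding of probe to printed compounds measured as 667 nm fluorescence plus signal to noise.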 Particulars: small-molecule microarray, higher = more signal, called active from +8 up or from −8 down.
Take `CCCN1C(=O)[C@]2(CCS(=O)(=O)c3ccccc3)N=C(c3ccc(OCCCO)cc3)O[C@@H]2c2ccccc21`: the composite Z-score is -0.0745 (inactive).

Turning to `CC(C)(C)C(=O)N[C@@H](c1ccc(Cl)cc1)[C@]1(C)C[C@H]1C1CCCCC1`, the composite Z-score is -0.149 (inactive).

As for `COc1cc(CO)cc(I)c1O[C@H]1C=C(C(=O)NCCO)C[C@@H](N(CCN2CCOCC2)C(=O)C2CCOC2)[C@@H]1O` (some centres not stated), the composite Z-score was 0.0953 (inactive).

As to `C[C@]1(C(=O)NC2CC2)c2ccccc2C(=O)N(Cc2cc(C(F)(F)F)cc(C(F)(F)F)c2)[C@H]1c1ccc(CO)cc1`, the composite Z-score is 0.676 (inactive).

Regarding `COCCOC(=O)N1C(=O)[C@@]2(c3ccccc31)[C@H](c1ccccc1OCCO)N1[C@H](c3ccccc3)[C@H](c3ccccc3)OC(=O)[C@H]1[C@@H]2C(=O)Nc1nc2ccccc2s1`, the composite Z-score was 0.746 (inactive).

Consider `CC(=O)NCCCC[C@@H]1NC(=O)[C@@H]2C[C@H](C(=O)NCCCCCCNC(=O)CS)[C@H](c3cccc(OCCO)c3)N2C1=O`, for which the composite Z-score is 0.405 (inactive).

As for `CCCCC(=C=CC[C@@H](O)c1ccccc1OCCO)CCO`, the composite Z-score is 0.35 (inactive).

Regarding `C=C(COC)/C(=C/C[C@H](OC(=O)c1ccncc1)c1ccc(OCCO)cc1)c1cnc2ccccc2c1`, the composite Z-score was 0.914 (inactive).

As to `COC(=O)[C@@]1(Cc2ccc(F)cc2)[C@@H]2[C@@H](CC(=O)[C@H]2CC(=O)C(=O)N(C)C)CN1C(=O)c1ccccc1`, the composite Z-score was 0.742 (inactive).

As to `NCCCCCNC(=O)[C@@H]1C[C@@H]2C(=O)N[C@@H](Cc3ccccc3)C(=O)N2[C@@H]1c1cccc(OCCO)c1`, the composite Z-score is 0.376 (inactive).

Consider `Cc1ccc(C(C)CC(O)C2C=CC3C(=O)N(C)C(=O)C3N2NC(=O)OC(C)(C)C)o1` (configuration not stated), for which the composite Z-score was 1.31 (inactive).

As to `COCCOC(=O)N1C(=O)[C@@]2(c3cc(C#Cc4ccc(OC)cc4)ccc31)[C@H](c1ccc(O)cc1)N1[C@H](c3ccccc3)[C@H](c3ccccc3)OC(=O)[C@H]1[C@@H]2C(=O)NC[C@H](O)c1ccccc1`, the composite Z-score was 0.434 (inactive).

`O=C(C1N=C(c2ccc(OCCCO)cc2)N(c2ccccc2)O1)N1CCOCC1` (configuration not stated): the composite Z-score is 0.0285 (inactive).

`O=C1O[C@@H](c2ccccc2)[C@@H](c2ccccc2)N2[C@@H](c3ccc(OCCO)cc3)[C@]3(C(=O)Nc4ccccc43)[C@@H](C(=O)NC[C@H](O)c3ccccc3)[C@H]12`: the composite Z-score is 0.312 (inactive).

For `O=C(O)[C@@]1(CCS(=O)(=O)c2ccccc2)COC(c2ccc(OCCCO)cc2)=N1`, the composite Z-score is 0.714 (inactive).

For `O=C1O[C@H](c2ccccc2)[C@H](c2ccccc2)N2[C@H]1[C@@H](C(=O)O)[C@]1(C(=O)Nc3ccc(C#CCCO)cc31)[C@H]2c1ccc(O)cc1`, the composite Z-score was 0.0575 (inactive).

`O=C1C2C=CC(C(O)C(c3ccccc3)c3ccccc3)N(n3cnnc3)C2C(=O)N1Cc1ccccc1` (configuration not stated): the composite Z-score was 0.0479 (inactive).

With `CCOC(=O)C[C@H]1[C@H](OC(=O)c2ccc(C(=O)c3ccccc3)cc2)[C@@H](NC(=O)c2ccc(-c3ccccc3)cc2)c2cc(OCCCO)ccc2N1C(=O)c1ccccc1`, the composite Z-score is 2.04 (inactive).

As to `CN1C(=O)[C@]2(Cc3ccccc3)N=C(c3ccc(OCCCO)cc3)O[C@@H]2c2ccccc21`, the composite Z-score is 0.307 (inactive).

Take `CC(CO)N1C(=O)[C@@H]2C3C(=O)OCCC/C=C\[C@H]3OC23C=CCN(c2ccc4ccccc4c2)C(=O)[C@@H]13` (some centres not stated): the composite Z-score was -0.0775 (inactive).

For `Cc1ccc(S[C@]2(C(=O)NC3CC3)CC(=O)N(C3Cc4ccccc4C3)[C@@H]2c2ccc(CO)cc2)cc1`, the composite Z-score was 0.157 (inactive).

Consider `COCCOC(=O)N1C(=O)[C@@]2(c3cc(C#CC4=CCCCC4)ccc31)[C@H](C(=O)Nc1nc3ccccc3s1)[C@H]1C(=O)O[C@H](c3ccccc3)[C@H](c3ccccc3)N1[C@@H]2c1ccc(OCCO)cc1`, for which the composite Z-score is -0.114 (inactive).

For the molecule `CC(C)C[C@@H]1NC(=O)[C@H]2C[C@@H](C(=O)NCCCCCCN)[C@@H](c3ccc(O)cc3)N2C1=O`, the composite Z-score was 0.0781 (inactive).

For the molecule `C=CCN(Cc1ccccc1)C(=O)C(c1cccs1)N(CCOCCO)C(=O)/C=C\C(=O)O` (configuration not stated), the composite Z-score is 0.131 (inactive).

In the case of `O=C1OCCC/C=C\[C@H]2OC34C=CCN(CCN5CCOCC5)C(=O)[C@H]3N(CCCO)C(=O)[C@@H]4C12` (some centres not stated), the composite Z-score was 0.546 (inactive).

`[N-]=[N+]=NCc1ccccc1C[C@]1(C(=O)N2CCOCC2)N=C(c2ccc(OCCCO)cc2)O[C@H]1c1ccccc1N=[N+]=[N-]`: the composite Z-score is -0.235 (inactive).

Take `C=CCNC(=O)[C@H]1[C@@H]2C(=O)O[C@@H](c3ccccc3)[C@@H](c3ccccc3)N2[C@@H](c2ccccc2OCCO)[C@]12C(=O)Nc1ccc(C#CC3=CCCCC3)cc12`: the composite Z-score was 1.86 (inactive).

`C=CCN1C(=O)[C@@]2(O[C@@H](CCO)[C@H]([Si](C)(C)c3ccc(OC)cc3)[C@H]2C)c2cc(NC(=O)c3ccc(OC)cc3)ccc21`: the composite Z-score is -0.265 (inactive).

On to `C=CCNC(=O)[C@H]1[C@@H]2C(=O)O[C@@H](c3ccccc3)[C@@H](c3ccccc3)N2[C@@H](c2ccc(OCCO)cc2)[C@]12C(=O)N(C(=O)OCCOC)c1ccccc12`, for which the composite Z-score was 0.108 (inactive).

As to `O=C1OCCC/C=C\[C@H]2OC34C=CCN(Cn5nnc6ccccc65)C(=O)[C@H]3N(CCCCCCO)C(=O)[C@@H]4C12` (some centres not stated), the composite Z-score was 0.236 (inactive).

Regarding `COCCCNC(=O)C1N=C(c2ccc(OCCCO)cc2)N(c2ccccc2)O1` (configuration not stated), the composite Z-score was -0.442 (inactive).

Regarding `COc1ccc(CCNC(=O)[C@@H]2c3ccccc3C(=O)N(C3Cc4ccccc4C3)[C@H]2c2ccc(CO)cc2)cc1`, the composite Z-score was 0.131 (inactive).

Take `COC(=O)[C@@]1(Cc2ccc(OC)cc2)[C@H]2c3cc(C(=O)N4CCCC4)n(Cc4ccc(OC)c(OC)c4)c3C[C@H]2CN1C(=O)c1ccccc1`: the composite Z-score is 0.983 (inactive).

For the molecule `COc1ccc([Si](C)(C)[C@H]2[C@H](CCO)O[C@@]3(C(=O)N(C)c4c(Br)cc(C)cc43)[C@@H]2C)cc1`, the composite Z-score was -0.303 (inactive).

As to `CCOC(=O)[C@H]1C/C=C/C[C@H](C(=O)OCC)C(=O)O[C@H]2[C@@H](OC)O[C@H](CO)[C@@H](OC(=O)Nc3cccc(F)c3)[C@@H]2OC1=O`, the composite Z-score was 0.46 (inactive).

The values are drawn from PubChem BioAssay.
